# T1: USP38, Q8NB14
# T1 chain: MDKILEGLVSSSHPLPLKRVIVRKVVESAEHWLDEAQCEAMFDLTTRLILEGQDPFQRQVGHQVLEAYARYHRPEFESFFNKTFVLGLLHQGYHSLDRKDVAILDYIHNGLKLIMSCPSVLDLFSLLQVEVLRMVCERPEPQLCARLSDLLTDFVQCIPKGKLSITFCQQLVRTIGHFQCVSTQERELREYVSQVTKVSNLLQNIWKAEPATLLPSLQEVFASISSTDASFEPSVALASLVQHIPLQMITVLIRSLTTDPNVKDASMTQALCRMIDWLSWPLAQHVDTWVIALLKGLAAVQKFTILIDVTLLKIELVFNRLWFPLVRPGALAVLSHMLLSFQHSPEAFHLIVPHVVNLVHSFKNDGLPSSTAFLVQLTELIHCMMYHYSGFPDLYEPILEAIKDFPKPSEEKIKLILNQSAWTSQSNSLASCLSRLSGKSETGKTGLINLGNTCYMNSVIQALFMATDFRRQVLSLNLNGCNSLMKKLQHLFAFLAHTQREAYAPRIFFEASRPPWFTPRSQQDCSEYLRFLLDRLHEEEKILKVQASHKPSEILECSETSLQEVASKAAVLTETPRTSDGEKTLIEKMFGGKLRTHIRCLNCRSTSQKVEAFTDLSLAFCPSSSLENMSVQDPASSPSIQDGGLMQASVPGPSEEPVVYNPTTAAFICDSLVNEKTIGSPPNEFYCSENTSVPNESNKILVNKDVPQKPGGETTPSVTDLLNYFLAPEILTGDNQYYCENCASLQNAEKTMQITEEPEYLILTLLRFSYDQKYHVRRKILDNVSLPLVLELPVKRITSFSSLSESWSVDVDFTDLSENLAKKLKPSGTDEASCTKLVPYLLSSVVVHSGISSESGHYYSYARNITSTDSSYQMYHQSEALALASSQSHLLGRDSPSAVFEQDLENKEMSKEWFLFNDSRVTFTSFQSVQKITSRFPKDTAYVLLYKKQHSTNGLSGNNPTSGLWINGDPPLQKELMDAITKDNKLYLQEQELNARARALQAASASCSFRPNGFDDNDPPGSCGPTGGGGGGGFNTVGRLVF
# B1: usp_38_diff_out_3_124_513 (protein)
# chain: AEAEKLAKELDKALKELEKLIKEAEKELDKDPEKLKKLLEEADETLDRAAGLYMQLHELAAEDPSTRPLLKKAREKANKVIDRYTEVRTKALERLAELEE
# B2: usp_38_diff_out_3_124_514 (protein)
# chain: SRAEALFAKLKELLAKAEELIKKAEEELDKNLEELKKLLEELDKVMDEASRVFMELHELAAEDPAHRPLLKEARAASNKVVTRYTEVVLKALERLAEAEE
# B3: usp_38_diff_out_3_124_515 (protein)
# chain: AEAEALLAELEELLERAEELIERAEEELDGDLERLRELLEELDEVLDELSAVFMRLHELAAEDPSHRPLLKEARKRSNEVITRATEVRLRALERLAEAAE
# B4: usp_38_diff_out_3_124_516 (protein)
# chain: MKAEKLYEELKKLLKEIEKLIKEAKKELNKDLEELKKLLKELDKKLDELSKVFMELHELAAEDPRYRPLLKEARKESNKVITEATKVKLEALERLAEEEE
# B5: usp_38_diff_out_3_124_517 (protein)
# chain: SRADELAAEARATLAELNATLAELEAALDTDLERARELAARADELLARLSGLLLELRDLAREDPRYRPTLKELEAEANAAIDRYTELMTRLFEKEAEAAA
# B6: usp_38_diff_out_3_124_518 (protein)
# chain: SEAEELVAKAKELLEKLTKVLEEAEKALDKDLEKAEKLLKEADELLTELSAALLRLRDLAMADPSWRPALKEIEAKANEVIDKYTEVATKFFEKKAEAQE
# B7: usp_38_diff_out_3_136_519 (protein)
# chain: STEEVKEEIKRLEATAESMKESTLKLIEELSKDPNVTPEDVEELKKVVLSAFQDLKDDVKALKEAHPEVKEEADKAEAKIEAYKAEVEAAFDALIAEKKA
# B8: usp_38_diff_out_3_136_522 (protein)
# chain: SVAAVKAEIERLKATADEMKKSTLRLIAELSKDPNVTPEDVESLKKVVLDSYQDLKDDVKALKAANPEVAAQADAALAAIDANAAEVKAAFDALLKEKKA
# B9: usp_38_diff_out_3_136_523 (protein)
# chain: MLEEVRERVRRLEETAVSLKESMLKLIEELKKDPNVTPEDVEELRKVVLDAFDSLKAEVKEIQERYPEVKEEAEKALETIEKKKKEVDKAFEELIKEKKA
# B10: usp_38_diff_out_3_136_524 (protein)
# chain: ATAAAKAQIKALEATAKALKEDSLKLVKELLEDPNVTPEDLESLKKIVLSSFDDLIAEVKAIKAAHPEVAAEADKAIKAIEEYKKEVEKAFNEAIAKKKA
# B11: usp_38_diff_out_3_136_525 (protein)
# chain: SVAEAREQIKALEATAKALKESMLKLVEELLKDPNVTPEDLRELKEIVLDSFEDIKAEVEKIKKAHPEVKAEADAAIKKIEAYKKEVEAAFDAAIAAKEA
# B12: usp_38_diff_out_3_136_526 (protein)
# chain: SVAAVKAQIKALEATARALKEDMLKLVEELLKDPNVTPEDLESLKKIVLDSFDDIIKEVEELAKKYPEVKEEAEKAIKKIEEYRDEVKKAFDEAIKEKKA
# B13: usp_38_diff_out_3_136_527 (protein)
# chain: ATAAVRARIRALEETARELKRSSLRLVEELLKDPNVTPEDLEELRKIVLDSFRDLEEEVRRLAAAEPAVAEEARRAEEEIRRYREEVERAFEEAIAAKKA
# B14: usp_38_diff_out_3_65_528 (protein)
# chain: GVEELLARAEEALRRLEEVIREAEEALKRAEELSAEELDELIRRATRVALEAERIRRELRRAGDSPEIRAAIARLEEAIERLNEVIERLTEALTAKLIAE
# B15: usp_38_diff_out_3_65_529 (protein)
# chain: KVEEEIKKAKKYLEEARKIIEELKEKVKTDPTITEEEVNEMLDEAADLIVKAGEALRKARKLNPDEEQKKEIEKLEKELDELIDEYTEAGREAFLAVGER
# B16: usp_38_diff_out_3_65_530 (protein)
# chain: KVEEKLKEAEEHLEKAEELVEELRRLTEEDPTLTADEVVEMLDKIDDELVAAGKAIEEAKKLNPTPEQKKKIEELEKRLDELIDRRIEAAEEAFLRVGEA
# Target: T1, USP38, Q8NB14
# Assay: median log2 fold change of GCK-ALFA target abundance (FLAG IP / Myc IP barcode read proportion) (log2 ratio); each designed protein is fused to an ALFA-tag nanobody in HEK293 cells to bring the named protein to FLAG-tagged glucokinase (GCK); Myc marks an untargeted standard; higher = target protein stabilised (more abundant)
# Settings: target protein: 3xFLAG-MCP-GCK-ALFA reporter; HEK293 landing pad (RPLP)
# In short: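 HEK293 landing-pad cells received a recombined binder library fused to the ALFA nanobody and were induced with 2 μg mL^−1 doxycycline, then transfected with a plasmid encoding a FLAG-tagged target and a Myc-tagged standard. Lysates were collected after 48 h for anti-FLAG and anti-Myc immunoprecipitation, and the circular RNA barcodes were reverse transcribed, amplified and sequenced. Target abundance for each binder is the median log2 ratio of FLAG to Myc barcode read proportions. Barcodes had to reach a proportion of at least 10^−7 in both replicates, each binder needed at least 3 barcodes per replicate, a pseudocount of 10^−6 was applied, and the two replicates were pooled.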
row,Binder,median log2 fold change
1,B1,-0.564
2,B2,-0.179
3,B3,0.0853
4,B4,0.0275
5,B5,-0.553
6,B6,-0.761
7,B7,0.188
8,B8,-0.0509
9,B9,-0.217
10,B10,-0.221
11,B11,-0.268
12,B12,0.0442
13,B13,-0.205
14,B14,0.193
15,B15,0.0941
16,B16,0.137

# — the supplement of paper PMC12632987
